Results from PubChem BioAssay (NCI).
This is part of a sample that, as a whole, favours compounds with a hit. Of some 79,000 tested, about 15% had one in any assay. Rule as the data show it: active = growth inhibition above about 70%; inactive = the rest.

Tests used:
[1] = NCI Yeast Anticancer Drug Screen. Data for the rad50 strain (AID 155);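 also: 0% = growth of vehicle-only cultures of the same strain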; conditions: S. cerevisiae rad50 strain growth inhibition; at 50.0 µM; stronger effect = higher value
Procedure, shortened: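 Growth of the mutant yeast was measured after compound exposure and referenced to vehicle-treated cultures.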

[2] = NCI Yeast Anticancer Drug Screen. Data for the mec2-1 strain (AID 157); conditions: S. cerevisiae mec2-1 strain, at 50.0 µM, stronger effect = higher value
Procedure, shortened: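 mec2-1 yeast strain, carrying an alteration in DNA damage repair or cell cycle control, was exposed to compounds; growth inhibition was measured relative to vehicle-treated controls.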

[3] = NCI Yeast Anticancer Drug Screen. Data for the sgs1 mgt1 strain (AID 161);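 also: 0% = growth of cultures given vehicle only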; conditions: S. cerevisiae sgs1 mgt1 strain, at 50.0 µM, stronger effect = higher value
Procedure, shortened: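 Growth of a repair-deficient yeast mutant was monitored after compound treatment and expressed as inhibition relative to vehicle-treated cultures.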

[4] = NCI Yeast Anticancer Drug Screen. Data for the cln2 rad14 strain (AID 165);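 also: 0% = growth equal to vehicle treated cultures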; conditions: S. cerevisiae cln2 rad14 strain, at 50.0 µM, stronger effect = higher value
Procedure, shortened: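 Yeast carrying cln2 and rad14 alterations (cell cycle control and DNA damage repair) were exposed to compounds. Growth inhibition was measured against vehicle-treated controls.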

[5] = NCI Yeast Anticancer Drug Screen. Data for the bub3 strain (AID 167); conditions: S. cerevisiae bub3 mutant strain, at 50.0 µM, stronger effect = higher value
Procedure, shortened: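 Whole-cell yeast assay. The mutant strain was incubated with compounds, and growth inhibition was determined by comparison with vehicle-treated cells.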

[6] = NCI Yeast Anticancer Drug Screen. Data for the mlh1 rad18 strain (AID 175); conditions: S. cerevisiae mlh1 rad18 strain growth inhibition; at 50.0 µM; stronger effect = higher value
Procedure, shortened: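 Growth inhibition of the yeast strain was measured after compound exposure and expressed relative to vehicle-treated controls. The strain carries defined defects in DNA damage repair.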

Measured: growth inhibition

Cc1nn(CO)c(C)c1Br
inactive: [1] 9.8% | [2] -18.4% | [3] 5.9% | [4] 21.8% | [5] -2.6% | [6] 11.7%

C/C(=N\NC(N)=O)c1sc(-c2nc(C)c(/C(C)=N/NC(N)=O)s2)nc1C
inactive: [1] 32.8% | [2] 22.8% | [3] 20.9% | [4] 43.3% | [5] -16.1% | [6] 27.5%

CN(C(=O)C12C3C4C1C1C2C3C41C(N)=O)C(C)(C)C (stereo not given)
inactive: [1] 9.6% | [2] 7.8% | [3] 4.35% | [4] 25.1% | [5] 18.5% | [6] -6.3%

CS(=O)(=O)N1CC(CCl)c2ccc(NO)cc21 (stereo not given)
inactive: [1] 43.5% | [2] 27.9% | [3] 24.9% | [4] 17.3% | [5] 0.45% | [6] -32.4%

COc1ccccc1N1C(Cl)C(=O)C1c1c[nH]c2ccccc12 (stereo not given)
inactive: [1] 26.9% | [2] -40.3% | [3] -28.7% | [4] 4.4% | [5] -26.6% | [6] -34.9%

O=C(CN=C(CN(c1ccccc1)c1ccccc1)Oc1c(Cl)cc(Cl)cc1Cl)N1c2ccccc2Sc2ccccc21
inactive: [1] 4.75% | [2] -10.8% | [3] 36.5% | [4] -36.2% | [5] -14.7% | [6] 7.8%

CCCCCc1[nH]c(=O)[nH]c(=O)c1S(=O)(=O)N1CCCCC1
inactive: [1] 0.15% | [2] 28.4% | [3] 18.7% | [4] 3.4% | [5] 25.9% | [6] 18.2%

CC(C)C(NC(=O)C(Cc1ccccc1)NC(=O)[C@H]1CCC[C@H]1NC(=O)C(Cc1ccc(OC(C)(C)C)cc1)NC(=O)OC(C)(C)C)C(N)=O (stereo not given in full)
inactive: [1] -11.2% | [2] -6.7% | [3] -15.8% | [4] 18.7% | [5] -7.65% | [6] -0.2%

C/C(N)=N/OCc1ccccc1
inactive: [1] 8.9% | [2] 6.95% | [3] 10.7% | [4] 4.7% | [5] 10.2% | [6] 7.7%

CS(=O)(=O)OCCCSCCSCCCOS(C)(=O)=O
inactive: [1] -4% | [2] -0.05% | [3] 3.1% | [4] -4.8% | [5] -11.2% | [6] -10.1%

O=C(CCN1CCC2CCC(C2)C1)c1ccc(Cl)cc1 (stereo not given)
inactive: [1] 17.3% | [2] 3.35% | [3] 46.5% | [4] -4% | [5] 21.3% | [6] -7.3%

CC(=O)Oc1c(/C=C/c2ccccc2)c(OC(C)=O)c2cc(Br)ccc2c1OC(C)=O
inactive: [1] 13.1% | [2] 28.2% | [3] 25.2% | [4] -27% | [5] -17.2% | [6] 29.6%

O=C(Nc1ccccc1C(=O)NCc1ccccc1)/C(=C/c1ccccc1)NC(=O)c1ccccc1
inactive: [1] 7.25% | [2] 6.9% | [3] -0.95% | [4] 4.05% | [5] 6.8% | [6] -34.7%

CCOc1cccc(OCC)c1C
inactive: [1] -4.55% | [2] -17.4% | [3] -2.55% | [4] 11.3% | [5] -9% | [6] 14.9%

O=C(COC(=O)C(CC(=O)c1ccccc1)Cc1ccccc1)c1ccc(-c2ccccc2)cc1 (stereo not given)
inactive: [1] 25.7% | [2] 25.3% | [3] 6% | [4] 30.8% | [5] 35.4% | [6] 13.3%

O=C(Nc1ccc(F)cc1)c1cc2c(cc1Cl)Sc1nccn1S2(=O)=O
inactive: [1] -7% | [2] -4% | [3] -8.8% | [4] 16.9% | [5] 3.55% | [6] 2.7%

O=C1/C(=C/c2ccc(Cl)cc2)COc2ccc(Br)cc21
inactive: [1] 26.1% | [2] 4.85% | [3] -5.1% | [4] 6.7% | [5] 1.8% | [6] -2.45%

O=C1NC(=O)C(c2ccc(O)cc2)N1 (stereo not given)
inactive: [1] -21.1% | [2] -14.8% | [3] -4.6% | [4] -30.9% | [5] 0.2% | [6] -10.2%

NC(N)=NCCCc1ccccc1
inactive: [1] 7.05% | [2] 7.25% | [3] 0.8% | [4] 1.85% | [5] 4% | [6] -3.55%

O=C1OC2(CC1n1cnc3ccccc3c1=O)C(=O)Nc1ccccc12 (stereo not given)
inactive: [1] 4.3% | [2] -21.2% | [3] 8.5% | [4] 8.3% | [5] -1.15% | [6] 11.2%

O=C1C2Cc3ccccc3CN2C(=O)N1CN1CCN(CN2C(=O)C3Cc4ccccc4CN3C2=O)CC1 (stereo not given)
inactive: [1] -13.1% | [2] -0.05% | [3] -16.6% | [4] -10.9% | [5] -28.6% | [6] -5.8%

O=C(O)CS(=O)(=O)O
inactive: [1] 11.2% | [2] 0.45% | [3] -4.3% | [4] 5.3% | [5] 0.75% | [6] 5.55%

CC(=O)N(Cl)c1ccc(N=Nc2ccccc2)cc1F
inactive: [1] 24.5% | [2] 15.1% | [3] 32.5% | [4] -9.7% | [5] -7.7% | [6] 6.8%

O=C(Cc1nc2ccc([N+](=O)[O-])cc2[nH]c1=O)C(=O)Nc1ccccc1[N+](=O)[O-]
inactive: [1] 25.6% | [2] 8.8% | [3] 11.1% | [4] 12.2% | [5] 15.8% | [6] 6.05%

O=C(NC(=O)C1CCC(=O)N1Cc1ccccc1)NC1CCC(=O)N1Cc1ccccc1 (stereo not given)
inactive: [1] 3.35% | [2] 3.1% | [3] -26.1% | [4] 1.8% | [5] 0.85% | [6] 17.2%

NC(CCCC(N)P(=O)(O)c1ccccc1)P(=O)(O)c1ccccc1 (stereo not given)
inactive: [1] -37.9% | [2] -40.5% | [3] -63.5% | [4] -9.65% | [5] -45.5% | [6] -46.6%

CC1(O)/C=C\C=C(\CO)C2CC(C)(C)C2(O)CC1 (stereo not given)
inactive: [1] -29.9% | [2] -40% | [3] -43.1% | [4] -4.5% | [5] -46% | [6] -29.8%

O=c1[nH]cnc2c1cnn2-c1ccccc1
inactive: [1] 17.1% | [2] 5.3% | [3] 9.7% | [4] 3.85% | [5] -2.05% | [6] 22.4%

O=CN/C=C\c1cc(O)ccc1O
inactive: [1] 3.1% | [2] 4.45% | [3] -2.6% | [4] 21.4% | [5] 16.9% | [6] 13.1%

N#C/C(=C\N1CC(=O)NC1=S)c1nc2ccccc2s1
inactive: [1] 4.75% | [2] 8.45% | [3] -6.05% | [4] 23.3% | [5] 24.9% | [6] 19.2%

CCc1nc2ccccc2cc1C
inactive: [1] 5.5% | [2] -4.55% | [3] 3.5% | [4] -19.6% | [5] 1.1% | [6] 2.6%

Brc1ccccc2cc(-c3ccccc3)nc1-2
inactive: [1] 54.9% | [2] 30.5% | [3] 34.5% | [4] 19.9% | [5] 37.2% | [6] -7%

CCCCCC(C)C(C#N)C(=O)OCC (stereo not given)
inactive: [1] 1.2% | [2] -18.4% | [3] -14.4% | [4] -3.75% | [5] -18.9% | [6] -20.9%

CCOC(=O)CCC(NC(=O)OCc1ccccc1)C(=O)NC(CCC(=O)OCC)C(=O)NC(CCC(=O)OCC)C(=O)NC(CCC(=O)OCC)C(=O)NC(CCC(=O)OCC)C(=O)NC(CCC(=O)OCC)C(=O)NC(CCC(=O)OCC)C(=O)OCC (stereo not given)
inactive: [1] -23.8% | [2] -16.5% | [3] -10.2% | [4] 26.2% | [5] -10.7% | [6] 2.2%

N#CC1=CNc2ccccc2N=C1N
inactive: [1] 8.55% | [2] -4.75% | [3] 28.4% | [4] 8.55% | [5] 28.2% | [6] 24.1%

CCCOCN1COCN=C1NC#N
inactive: [1] 28.8% | [2] 12.3% | [3] -4.7% | [4] -0.05% | [5] 5.65% | [6] 5.75%

CC1=C(C)CC2C(=O)c3c(O)ccc(O)c3C(=O)C2C1 (stereo not given)
inactive: [1] 28.9% | [2] 44.9% | [3] 52% | [4] 4.15% | [5] 39.9% | [6] 50.1%

Cc1cccc(C)c1NCC(=O)NN
inactive: [1] 9.5% | [2] 6.05% | [3] 0.85% | [4] -22.9% | [5] 5.85% | [6] 8.55%

CC(C)(C)[Si](C)(C)OC1CCOC1(O)c1ccccn1 (stereo not given)
inactive: [1] 5.75% | [2] 0.65% | [3] 29.6% | [4] 37.1% | [5] 35.8% | [6] -8.2%

Cc1occc1C(=S)Nc1ccc(Cl)c(C(=O)OC2CCCC2)c1
inactive: [1] 40.1% | [2] 21.2% | [3] 35% | [4] 60.5% | [5] 46.4% | [6] 29.6%
